Experimental data from PubChem BioAssay (Tox21).
Records with an inconclusive call do not appear. The source made the active and inactive calls. Calls follow the shape of the dose curve; as a rule, active = well fitted cell-killing curve with a large enough effect in the repeat runs; inconclusive = weak or mixed curves, or effect the other way; inactive = flat fitted curve, though single readings scatter.

Assay: cAMP Responsive Elements (CRE) small molecule antagonists, cell-based qHTS assay: qHTS cell viability counter screen (AID 2060913); also: nearly all actives have a fitted effect of over 40% in size
Details: CRE-bla HEK293T viability, CellTiter-Glo luminescence, 5 h; series mostly up to 92.4 µM; viability change, negative = cytotoxic: at the top concentration
How it was run: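 Cytotoxicity counter screen multiplexed with the CRE-bla antagonist read: HEK293T cells in DMEM with dialyzed FBS and 25 mM HEPES were treated 3 hrs under 0.25 uM final NKH477, then viability measured by CellTiter-Glo luminescence.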
% is scaled to controls: 0 for no effect and ±100 for the full control effect.

| Compound | viability change, negative = cytotoxic | Potency |
| --- | --- | --- |
| Cc1ccc2n[nH]nc2c1 | 2.15% (inactive) | – |
| O=S(=O)(Oc1ccc(Cl)cc1Cl)c1ccccc1 | – | inactive |
| CCSC(=O)N(CC(C)C)CC(C)C | 7.91% (inactive) | – |
| Nc1cc(Cl)c([N+](=O)[O-])cc1O | 4.8% (inactive) | – |
| c1ccccc1 | -0.407% (inactive) | – |
| COc1ccc(-c2nc3ccc(C4=NNC(=O)CC4C)cc3[nH]2)cc1 (stereo unspecified) | -5.35% [at 42.5 µM] (inactive) | – |
| O=C(O)C(=O)Cc1c[nH]c2ccccc12 | 5.19% (inactive) | – |
| CC(=O)Oc1ccc2c(c1)CC[C@@H]1[C@@H]2CC[C@]2(C)[C@@H](O)CC[C@@H]12 | -0.458% [at 42.5 µM] (inactive) | – |
| Cc1ccc([N+](=O)[O-])cc1S(=O)(=O)O | – | inactive |
| COS(=O)(=O)C(F)(F)F | 0.275% (inactive) | – |
| C=CCCCCCCCCCCCCCC | -1.45% [at 18.9 µM] (inactive) | – |
| OB(O)O | – | inactive |
| COCC(C)N (stereo unspecified) | – | inactive |
| CC(=O)OC(C)c1ccccc1 (stereo unspecified) | 8.71% (inactive) | – |
| CCC(C)C(=O)OCCc1ccccc1 (stereo unspecified) | -3.33% (inactive) | – |
| C[C@H]1C[C@@H](O)CC(C)(C)C1 | 1.58% (inactive) | – |
| CCn1nc(C)c2c1C(=O)NCC(c1ccc(O)cc1)=N2 | -5.45% (inactive) | – |
| C[C@H]1[C@@H](c2ccccc2)NC(=O)N1C | -2.74% (inactive) | – |
| CN(C)CCOCCN(C)CCO | 0.482% (inactive) | – |
| CC1CCc2cc(F)cc3c(=O)c(C(=O)O)cn1c23 (stereo unspecified) | -3.16% [at 42.5 µM] (inactive) | – |
| CN(C)CCCN(C)CCCN(C)C | 15% (inactive) | – |
| O=C(O)c1cn(-c2ccc(F)cc2)c2cc(N3CCNCC3)c(F)cc2c1=O | – | inactive |
| CCCCCCCCCCCCCC(=O)OC(C)C | – | inactive |
| NCCCCCCNCCCCCCN | 6.21% (inactive) | – |
| CC(C(=O)O)c1ccc(C(=O)c2cccs2)cc1 (stereo unspecified) | 1.03% [at 42.5 µM] (inactive) | – |
| CCC(=O)OCCC(C)CCC=C(C)C (stereo unspecified) | 6.31% (inactive) | – |
